Data: PubChem BioAssay (NCI)
About 83,000 compounds went through this panel and 20% of them were active in at least one assay; those are over-represented in the sample as a whole.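 Results are percent growth after 48 hours of single-concentration exposure. 100 means growth as in untreated cells, lower positive values show inhibition; negative values down to -100 show cell death.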 Values without a mark were called inactive. Active and inactive are the calls of the source. How the source made its calls: active means growth percent below 10; inactive means the rest.

Columns and labels:
Test in all cases: NCI-60 one-dose screen, 48 h (100 = growth as untreated, 0 = no growth, -100 = all killed)
[1] = system: NCI-H322M lung; conditions: 10 µM unless noted
[2] = system: HOP-62 NSCLC; conditions: 10 µM unless noted
[3] = system: NCI-H522 lung; conditions: 10 µM unless noted
[4] = system: A549/ATCC NSCLC; conditions: 10 µM unless noted
[5] = system: SF-295 CNS; conditions: 10 µM unless noted
[6] = system: U251 CNS; conditions: 10 µM unless noted
[7] = system: EKVX NSCLC; conditions: 10 µM unless noted
[8] = system: UO-31 renal; conditions: 10 µM unless noted
[9] = system: CAKI-1 renal; conditions: 10 µM unless noted
[10] = system: A498 renal; conditions: 10 µM unless noted
[11] = system: CCRF-CEM leukemia; conditions: 10 µM unless noted
[12] = system: MOLT-4 leukemia; conditions: 10 µM
[13] = system: OVCAR-5 ovarian; conditions: 10 µM unless noted
[14] = system: SK-OV-3 ovarian; conditions: 10 µM unless noted
[15] = system: HS 578T breast; conditions: 10 µM unless noted
[16] = system: T-47D breast; conditions: 10 µM unless noted
[17] = system: HT29 colon; conditions: 10 µM unless noted
[18] = system: HOP-92 NSCLC; conditions: 10 µM unless noted

| Compound | growth [1] [%] | growth [2] | growth [3] | growth [4] | growth [5] | growth [6] | growth [7] | growth [8] | growth [9] | growth [10] | growth [11] | growth [12] | growth [13] [%] | growth [14] | growth [15] | growth [16] | growth [17] | growth [18] |
| --- | --- | --- | --- | --- | --- | --- | --- | --- | --- | --- | --- | --- | --- | --- | --- | --- | --- | --- |
| N#CC1=C(N)Oc2cc3c(cc2C1c1cccs1)OCO3 (stereo not drawn) | 40.5 | 26.3% | -26% (active) | 36.8% | 4.03% (active) | 25.4% | 53.7% | 49.2% | 43.4% | 7.63% (active) | 21.4% | 29.9% | 52.2 | 7.21% (active) | 24.6% | 42.8% | – | – |
| Cc1cc(NC(=O)/C=C/c2ccc([N+](=O)[O-])cc2)ccc1S(=O)(=O)F | 84.8 | 103% | – | 98.8% | – | 102% | – | 71.8% | – | 98.7% | 98.2% | 89.5% | – | 99.9% | – | 87.6% | 99.7% | – |
| Cc1cccc(N(C)c2cccc3c2C(=O)[Se]C3)c1C | 72.8 | 18.8% | – | 15.8% | 20.7% | 47% | 19.9% | 23% | 70.1% | – | 56.1% | 67.9% | 25.5 | 188% | 58.8% | 73.4% | 9.4% (active) | 81.4% |
| CC(=O)O[C@H]1CCC2(C)C(=CCC3C2CCC2(C)/C(=N/OC(=O)c4ccc(N(CCCl)CCCl)cc4)CCC32)C1 (stereo partly drawn) | – | -60.8% (active) | 27.6% | 2.05% (active) | 63.5% | -27.2% (active) | 23.1% | -11.9% (active) | – | 57% | – | 3.85% (active) | 81.7 | – | 27% | 17.7% | 32.6% | 76.1% |
| C/C(=N/OC(=O)N(C)C)c1ccc(Cl)cc1Cl | – | 98.2% | 83.6% | 97.3% | 98.6% | – | – | 80.8% | – | 90.9% | 94.1% | 90% | – | 94.6% | 107% | 96.7% | 105% | 108% |
| O1[As]2O[As]3O[As]1O[As](O2)O3 | 38.2 | – | -63.4% (active) | 37.8% | 4.61% (active) | -69.2% (active) | 5.14% (active) | -7% (active) | -20.2% (active) | 2.98% (active) | 13.1% | 10.7% | 18.7 | 38% | – | 22.9% | -21.1% (active) | -24.4% (active) |
| CC(C)(C)NCC(O)c1ccccc1Cl (stereo not drawn) | 28.3 | 29.3% | -37.2% (active) | – | -3.79% (active) | 10.2% | 53.6% | 48.1% | 54.6% | -9.2% (active) | 10.5% | 31.6% | 11 | 9.23% (active) | 3.29% (active) | 51.5% | 2.91% (active) | – |
| Cn1cnnc1[S-].[Au+].c1ccc([PH+](c2ccccc2)c2ccccc2)cc1 | 89 | 25.1% | -75% (active) | 78.8% | 78.8% | -43.1% (active) | 60.7% | 48.5% | – | 64.7% | 1.22% (active) | -9.25% (active) | – | – | 49.2% | -16.6% (active) | 39.8% | -58.1% (active) |
| CNC(=O)O/N=C(/C)c1ccc(Cl)cc1 | – | – | 96.5% | 99.3% | 101% | – | – | 83.8% | 98.2% | 92.2% | 96.3% | – | 111 | 96.8% | 137% | 91.8% | 99.1% | 86.4% |
| O=C(O)CNC(=O)c1ccccc1 | – | 93.4% | – | 101% | 104% | – | – | 95.8% | 83.2% | 85% | 101% | – | 98.6 | 104% | 108% | 104% | 114% | 92.4% |
| CCOC(=O)C1(c2ccccc2)CCN(CC(=O)c2ccc(NC(C)=O)cc2)CC1 | – | 99.9% | – | 95% | 110% | 99.2% | 102% | – | 95.4% | 94.5% | 99.3% | 102% | 100 | 101% | 113% | 88.2% | 103% | 66.5% |
| CCN1CC2(CN(CC)C1=S)C(=O)NC(=O)NC2=O | 107 | 90.1% | 84.7% | 99.9% | 95.1% | 97.7% | 99% | – | 85.4% | 112% | 101% | 107% | 114 | 97.4% | 104% | 90.4% | 90.3% | 53.9% |
| N#CC(C#N)=Cc1ccc2ccccc2c1 | – | 113% | 96.7% | 107% | 111% | 104% | 121% | – | 101% | – | 93.3% | 107% | 106 | 104% | – | 110% | 113% | 95.1% |
| CC(=O)O[C@H]1CCC2C3CCC4=C/C(=N/O)CCC4(C)C3CCC21C (stereo partly drawn) | – | 93.4% | 83.2% | – | – | 83.3% | 88.5% | 65.1% | 80.5% | 53.1% | – | 72.6% | 99.5 | 104% | 55.2% | 95.6% | 76% | 89.8% |
